Assay results: PubChem BioAssay (NCI)
This is part of a sample that, as a whole, favours compounds with a hit. Of some 83,000 tested, about 20% had one in any assay.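 Compound tested at a single concentration for 48 hours in 96-well plates; a percent growth value below 10 was scored as active.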 Calls of active or inactive are those of the source.

Assays:
Experiment in all cases: NCI-60 one-dose screen, 48 h (100 = growth as untreated, 0 = no growth, -100 = all killed)
Details in all cases: 10 µM unless noted
NCI-H23 lung = tested on: NCI-H23 lung
NCI-H226 lung = tested on: NCI-H226 lung
NCI-H322M lung = tested on: NCI-H322M lung
HOP-62 NSCLC = tested on: HOP-62 NSCLC
NCI-H460 lung = tested on: NCI-H460 lung
HOP-92 NSCLC = tested on: HOP-92 NSCLC
NCI-H522 lung = tested on: NCI-H522 lung
A549/ATCC NSCLC = tested on: A549/ATCC NSCLC
786-0 renal = tested on: 786-0 renal
COLO 205 colon = tested on: COLO 205 colon
DU-145 prostate = tested on: DU-145 prostate
K-562 leukemia = tested on: K-562 leukemia
MALME-3M melanoma = tested on: MALME-3M melanoma
MDA-MB-231 breast = tested on: MDA-MB-231 breast
RXF 393 renal = tested on: RXF 393 renal
SF-268 CNS = tested on: SF-268 CNS
SF-295 CNS = tested on: SF-295 CNS
SF-539 CNS = tested on: SF-539 CNS
UACC-257 melanoma = tested on: UACC-257 melanoma
M14 melanoma = tested on: M14 melanoma

Measured: growth

Nc1ncnc2c1c(-c1ccc(Oc3ccccc3)cc1)nn2C[C@@H]1SSC[C@H]1O
inactive: NCI-H23 lung 40.6% | NCI-H322M lung 36.9% | HOP-62 NSCLC 37.6% | NCI-H522 lung 10.1% | A549/ATCC NSCLC 21.4% | 786-0 renal 42.7% | COLO 205 colon 52% | DU-145 prostate 33.4% | MDA-MB-231 breast 42.6% | SF-268 CNS 29.3% | SF-295 CNS 24.2% | SF-539 CNS 15.3% | UACC-257 melanoma 36.8%
active: NCI-H226 lung -3.02% | NCI-H460 lung 3.61% | HOP-92 NSCLC -6.86% | K-562 leukemia 7.7% | MALME-3M melanoma 7.28% | RXF 393 renal -9.3% | M14 melanoma -13.8%

Clc1ccc(OCc2nc(-c3ccccc3)n[nH]2)c(Cl)c1
inactive: NCI-H23 lung 97.6% | NCI-H226 lung 89.9% | NCI-H322M lung 101% | HOP-62 NSCLC 86.8% | NCI-H460 lung 99.3% | HOP-92 NSCLC 90.8% | NCI-H522 lung 92% | A549/ATCC NSCLC 97.1% | 786-0 renal 108% | COLO 205 colon 90.5% | DU-145 prostate 109% | K-562 leukemia 111% | MALME-3M melanoma 104% | MDA-MB-231 breast 98.8% | RXF 393 renal 108% | SF-268 CNS 96.6% | SF-295 CNS 97.8% | SF-539 CNS 99.4% | UACC-257 melanoma 97.8% | M14 melanoma 106%

Cc1nccc2c3ccc(OCc4cn(-c5ccc(Br)cc5)nn4)cc3n(CCCc3ccccc3)c12
active: 786-0 renal -71.4% | MALME-3M melanoma -61.1% | MDA-MB-231 breast -1.95% | RXF 393 renal -26.2% | SF-268 CNS -15.5% | SF-539 CNS -59.8% | UACC-257 melanoma -20% | M14 melanoma -81.7%
inactive: NCI-H23 lung 51.2% | NCI-H226 lung 91% | NCI-H322M lung 91.1% | HOP-62 NSCLC 110% | NCI-H460 lung 33.4% | HOP-92 NSCLC 99.7% | NCI-H522 lung 84.9% | A549/ATCC NSCLC 12.2% | COLO 205 colon 40.7% | DU-145 prostate 48.6% | K-562 leukemia 14.9% | SF-295 CNS 98.2%

Nc1ncnc2c1c(-c1ccc(Oc3ccccc3)cc1)nn2C[C@H]1SSC[C@H]1O
inactive: NCI-H23 lung 19.3% | NCI-H322M lung 13.4% | HOP-62 NSCLC 20.1% | 786-0 renal 12.9% | MALME-3M melanoma 13.9% | SF-268 CNS 20.1% | SF-295 CNS 20.7% | SF-539 CNS 10%
active: NCI-H226 lung -2.25% | NCI-H460 lung -43.6% | HOP-92 NSCLC -4.52% | NCI-H522 lung -31.1% | A549/ATCC NSCLC -35.8% | COLO 205 colon -83.3% | DU-145 prostate -22.6% | K-562 leukemia -16.9% | MDA-MB-231 breast 9.82% | RXF 393 renal -4.66% | UACC-257 melanoma 1.69% | M14 melanoma -66.7%

CCCCCCCCCCCCCCCCCCNCc1ccc(Cl)cc1
inactive: UACC-257 melanoma 38.9%
active: NCI-H23 lung -65.4% | NCI-H226 lung 4.03% | NCI-H322M lung 9.39% | HOP-62 NSCLC -77.7% | NCI-H460 lung -71.6% | HOP-92 NSCLC -78% | NCI-H522 lung -82.5% | A549/ATCC NSCLC -80.7% | 786-0 renal -75.1% | COLO 205 colon -83.9% | DU-145 prostate -91.3% | K-562 leukemia -65.7% | MALME-3M melanoma -57.6% | MDA-MB-231 breast -72.9% | RXF 393 renal -74.4% | SF-268 CNS -63.5% | SF-295 CNS -46.8% | SF-539 CNS -88.1% | M14 melanoma -72.2%

CCCC(=O)Oc1ccc(/C(=C(\C)c2ccc(OC)cc2)c2ccc(OCCN3CCCCC3)cc2)cc1
inactive: NCI-H23 lung 79.3% | NCI-H226 lung 83.5% | NCI-H322M lung 89.7% | HOP-62 NSCLC 86.1% | NCI-H460 lung 87.1% | HOP-92 NSCLC 69% | NCI-H522 lung 78.9% | A549/ATCC NSCLC 76.8% | 786-0 renal 67.1% | COLO 205 colon 67.6% | DU-145 prostate 87.1% | K-562 leukemia 21.9% | MALME-3M melanoma 61.9% | MDA-MB-231 breast 109% | RXF 393 renal 66.2% | SF-268 CNS 83.1% | SF-295 CNS 61.5% | SF-539 CNS 65.5% | UACC-257 melanoma 68.5% | M14 melanoma 33.8%

CCOC(=O)c1cnc2c(OC)ccc(OC)c2c1Cl
inactive: NCI-H23 lung 110% | NCI-H226 lung 113% | NCI-H322M lung 120% | HOP-62 NSCLC 101% | NCI-H460 lung 108% | HOP-92 NSCLC 98.5% | NCI-H522 lung 120% | A549/ATCC NSCLC 97.3% | 786-0 renal 117% | COLO 205 colon 117% | DU-145 prostate 118% | K-562 leukemia 116% | MALME-3M melanoma 98.3% | MDA-MB-231 breast 128% | RXF 393 renal 115% | SF-268 CNS 98.9% | SF-295 CNS 110% | SF-539 CNS 104% | UACC-257 melanoma 101% | M14 melanoma 106%

COc1cc(-c2nc3sc(C)cn3c2/C=C2\C(=O)Nc3ccccc32)c(Br)c(OC)c1OC
active: NCI-H460 lung 8.76% | NCI-H522 lung -10.6% | K-562 leukemia 9.97%
inactive: NCI-H23 lung 74.4% | NCI-H226 lung 80.1% | NCI-H322M lung 55.8% | HOP-62 NSCLC 26% | HOP-92 NSCLC 44.2% | A549/ATCC NSCLC 50.3% | 786-0 renal 22.9% | COLO 205 colon 52.7% | DU-145 prostate 46.9% | MALME-3M melanoma 26.3% | MDA-MB-231 breast 79.4% | RXF 393 renal 13.4% | SF-268 CNS 54.1% | SF-295 CNS 21.8% | SF-539 CNS 11.8% | UACC-257 melanoma 79.4% | M14 melanoma 22.2%
